The supplement of paper PMC13380429
A number with no mark means an inactive call.

The compounds below were run on Vero E6 infected with SARS-CoV-2 (assay: SARS-CoV-2 infection rate relative to infected DMSO; higher = more infection, active = 60 or less). Settings: 24 h.

Row | Compound | SARS-CoV-2 infection rate [%]
1 | O=C(O)[C@]1(Cc2cccc(Nc3nccs3)n2)CC[C@@H](Oc2cccc(Cl)c2F)CC1 (0.833333 µM) | 106
2 | CCCCCCNC(=O)n1cc(F)c(=O)[nH]c1=O [carmofur] (0.833333 µM) | 96
3 | CC[C@H](c1ccc(O)cc1)[C@@H](CC)c1ccc(O)cc1 [hexestrol] (10 µM) | 102
4 | O=C(O)CNC(=O)c1ccccc1I [2-iodohippuric-acid] (10 µM) | 110
5 | CC(=O)O[C@]1(C(C)=O)CC[C@H]2[C@@H]3C[C@H](C)C4=CC(=O)CC[C@]4(C)[C@H]3CC[C@@]21C [medroxyprogesterone-acetate] (10 µM) | 105
6 | NS(=O)(=O)c1cc2c(cc1C(F)(F)F)NC(Cc1ccccc1)NS2(=O)=O (stereo not given) [bendroflumethiazide] (10 µM) | 87.5
7 | CCCN[C@H]1CCc2nc(N)sc2C1 [pramipexole] (10 µM) | 120
8 | O=C(OC[C@H]1O[C@@H](OC(=O)c2cc(O)c(O)c(OC(=O)c3cc(O)c(O)c(O)c3)c2)[C@H](OC(=O)c2cc(O)c(O)c(OC(=O)c3cc(O)c(O)c(O)c3)c2)[C@@H](OC(=O)c2cc(O)c(O)c(OC(=O)c3cc(O)c(O)c(O)c3)c2)[C@@H]1OC(=O)c1cc(O)c(O)c(OC(=O)c2cc(O)c(O)c(O)c2)c1)c1cc(O)c(O)c(OC(=O)c2cc(O)c(O)c(O)c2)c1 [tannic-acid] (10 µM) | 114
9 | NCCCCN=C(N)N [agmatine] (10 µM) | 106
10 | Nc1nc(N)nc(-c2cc(Cl)ccc2Cl)n1 [irsogladine] (10 µM) | 94.5
